Source: PubChem BioAssay (NCATS)
Records with an inconclusive call do not appear. A number with no mark means an inactive call. The source made the active and inactive calls. Calls come from the whole dose curve; as a rule, active = well fitted inhibition curve with a large enough effect; inconclusive = small, poorly fitted or top-dose-only effect; inactive = flat fitted curve, though single readings scatter. Positions of bridges follow the written chain, without caps; N, C: chain ends. Non-standard residues stand in square brackets, D forms with d. Residues, ends and D or L forms follow the SMILES beside them. *: point of attachment. X1 = CCC(C)C(N)C1=NC(C(=O)*)CS1; dOrn = NCCC[C@@H](N)C(=O)O

Experiment: BET inhibitor-based combinations targeting novel dependencies in MECOM-rearranged (r) AML: AML-191 cell line (AID 2202236; note: nearly all actives have a fitted effect of over 35% in size)
Conditions: AML-191 viability, CellTiter-Glo luminescence, 48 h; series mostly up to 46 µM; viability (% of control): at the top concentration
Text: Ecotropic viral insertion site 1 (EVI1) is located on chromosome 3q26.2 as part of the MECOM (MDS and EVI1 complex) locus. Under normal hematopoiesis, EVI1 is a regulator of hematopoietic stem cell maintenance and self-renewal and EVI1 levels decrease as the cells differentiate. In approximately 5-10% of de novo acute myeloid leukemia (AML) EVI1 is aberrantly expressed, including Chromosomal inv(3)(q21;q26.2) or t(3;3)(q21;q26.2) alterations (MECOM-r) that account for about 50% of AML with EVI1 overexpression 31. AMLs with high levels of EVI1 have a poor prognosis and an overall survival time averaging between 10-14 months. EVI1 overexpression confers resistance in leukemia cells, highlighting the need to develop new targeted therapies for EVI1 overexpressing AMLs.
Here, we performed an unbiased chemical drug screening by evaluating the single agent activity of a collection of 2,480 oncology-focused, approved and investigational drugs (NCATS Mechanism Interrogation Plates, MIPE v5.0) against a panel of seven AML cell lines. These included four MECOM-r cell-lines (AML-191, AML-194, UCSD-AML1 and HNT-34) and three non-MECOM-r AMLs (MV4-11, OCI-AML3 and SET-2). Exploiting the mechanistic redundancy built in the library, we identified target-level sensitivities in MECOM-r AML cells and relative activity as compared to other AML subtypes.
A collection of 2480 mechanistically annotated dugs (MIPE v5.0) was used to screen four 3q26.2 rearranged AML cell lines and three non-3q26.2 rearranged AML cell lines. This library purposely exploits redundancy by including multiple inhibitors of key onco-targets, while simultaneously encompassing mechanistic diversity, targeting more than 800 distinct mechanisms of action. Briefly, cells were seeded in 5 uL of growth media using a Multidrop Combi dispenser into 1536 well white polystyrene tissue culture treated plates (Corning) at a density of 500cells/well. For each cell-line, for each of the 2480 drugs in MIPE v5.0 library, an 11-point dose curve was generated via a 1536 pin-tool. Plates were incubated for 48 hr at standard incubator conditions, covered by a stainless steel gasketed lid to prevent evaporation. Cell viability was determined by luminescence based, Cell Titer Glo assay (Promega). In detail, 3 uL of Cell Titer Glo were added to each well and plates were incubated at room temperature for 15 min with a stainless-steel lid in place. Luminescence readings were taken using a Viewlux (PerkinElmer) with a 2 s exposure time per plate. Compound dose-response curves were normalized to DMSO and empty well controls on each plate. Quantitative drug activity data from dose-response curves was determined utilizing area Under the Curve (AUC) and Z-transformed AUC (Z-AUC, a mean-centering transformation applied to each individual cell-line screened).
Potency is the fitted concentration of half-maximal effect.

SMILES	Potency	viability (% of control)
COc1cc(C(=O)NC2CCN(C)CC2)ccc1Nc1ncc2c(n1)N(C1CCCC1)CCC(=O)N2C(C)C	18.6 µM (active)	–
O=C(NCC(=O)N1CC[C@H](NC2CCC(O)(c3ccc(-c4ncccn4)cn3)CC2)C1)c1cccc(C(F)(F)F)c1 (stereo not given in full)	–	105%
CS(=O)(=O)Nc1ccc([N+](=O)[O-])cc1Oc1ccccc1	–	97.9%
CC(C)C[C@H](NC(=O)[C@@H](O)[C@H](N)Cc1ccccc1)C(=O)O	–	93.8%
O=C(CCl)Nc1cccc(NC2=NS(=O)(=O)c3ccccc32)c1	8.33 µM (active)	–
NC(N)=NC(N)=NCCc1ccccc1	–	88.7%
CNc1nc(C)nc(N[C@H]2CCC[C@@H](C(=O)NCc3ccc(C#N)cc3C(F)(F)F)C2)n1	–	102%
O=C(O)CCCCCC(=O)NN=C1CCCC1	–	105%
Cc1[nH]nc(C(F)(F)F)c1Cc1sc2c(c1C(=O)N1C[C@](C)(O)CO1)c(=O)n(C)c(=O)n2C(C)C	–	98.9%
CCOCc1nc2c(N)nc3ccccc3c2n1CC(C)(C)O	–	97.2%
C1CCC(C(CC2CCCCN2)C2CCCCC2)CC1 (stereo not given)	9.34 µM (active)	–
Nc1ncnc2ccccc12	–	110%
CCN(CC)CCOc1ccc(/C(=C(\Cl)c2ccccc2)c2ccccc2)cc1	18.6 µM (active)	–
Cc1cccc(-c2[nH]c(CNc3ccccc3F)nc2-c2ccc3ncnn3c2)n1	–	95.7%
NC(=O)c1cccnc1	–	98.7%
CC(C(=O)O)c1ccc(-c2ccccc2)c(F)c1 (stereo not given)	–	114%
CC(C)C(C)C=CC(C)C1CCC2C3=CC=C4CC(O)CCC4(C)C3CCC21C (stereo not given)	–	100%
COCCCOc1ccnc(CS(=O)c2nc3ccccc3[nH]2)c1C (stereo not given)	–	83.6%
O=C(CCCc1ccc2cccnc2n1)NCc1cc(-c2ccc(F)c(C(F)(F)F)c2)no1	–	93.7%
CC[C@@H]1C(=O)N(C)c2cnc(Nc3ccc(C(=O)NC4CCN(C)CC4)cc3OC)nc2N1C1CCCC1	0.166 µM (active)	–

SMILES	Potency	viability (% of control)
O=C1NC(=O)/C(=C/c2ccc3nccnc3c2)S1	–	95.1%
COc1cc(N2CCC(N(C)C)CC2)ccc1Nc1ncc(Cl)c(Nc2ccccc2P(C)(C)=O)n1	9.34 µM (active)	–
O=C(O)CCn1c2c(c3ccccc31)C[C@H](NS(=O)(=O)c1ccc(F)cc1)CC2	–	92.7%
CC(=O)O[C@]1(C(C)=O)CC[C@H]2[C@@H]3C[C@H](C)C4=CC(=O)CC[C@]4(C)[C@H]3CC[C@@]21C	9.34 µM (active)	–
C[C@@]1(c2cc(-c3cncnc3)c(F)cc2F)CCSC(N)=N1	–	95.5%
CCC(C)C(N)C1=NC(C(=O)N[C@@H](CC(C)C)C(=O)N[C@H](CCC(=O)O)C(=O)N[C@H](C(=O)N[C@H]2CCCCNC(=O)[C@H](CC(N)=O)NC(=O)[C@@H](CC(=O)O)NC(=O)[C@H](Cc3cnc[nH]3)NC(=O)[C@@H](Cc3ccccc3)NC(=O)[C@H]([C@@H](C)CC)NC(=O)[C@@H](CCCN)NC2=O)[C@@H](C)CC)CS1 (stereo not given in full) (X1-L[dE]IK[dOrn]I[dF]H[dD]N; lactam 4-C)	–	102% [at 15.6 µM]
Nc1ccc(S(N)(=O)=O)cc1	–	93.8%
COc1cccc2c1C(=O)c1c(O)c3c(c(O)c1C2=O)C[C@@](O)(C(=O)CO)C[C@@H]3O[C@H]1C[C@H](N)[C@@H](O)[C@H](C)O1	0.372 µM (active)	–
Cn1cc(-c2ccc(F)c(C(F)(F)F)c2)nc1C1CCN(c2ncnc3[nH]ncc23)CC1	20.9 µM (active)	–
CC1CNc2c(cccc2S(=O)(=O)N[C@@H](CCCN=C(N)N)C(=O)N2CC[C@@H](C)C[C@@H]2C(=O)O)C1 (stereo not given in full)	–	109%
Cc1nc(Nc2ncc(C(=O)Nc3c(C)cccc3Cl)s2)cc(N2CCN(CCO)CC2)n1	14.8 µM (active)	–
COc1ccccc1N1CCN(CCN(C(=O)C2CCCCC2)c2ccccn2)CC1	–	72.7%
O=C(O)c1cc(=O)[nH]c(=O)[nH]1	–	122%
CC[C@H](C=C[C@@H](C)[C@H]1CC[C@H]2[C@@H]3CC=C4C[C@@H](O)CC[C@]4(C)[C@@H]3CC[C@]12C)C(C)C	–	100% [at 15.6 µM]
C[Se]CCC(N)C(=O)O (stereo not given)	–	100% [at 92.2 µM]
COC(=O)N1CC2(CC2)C[C@H](C(=O)NO)[C@H]1C(=O)N1CCN(c2ccccc2)CC1	–	104%
CN(C)C/C=C/C(=O)Nc1ccc(C(=O)Nc2cccc(Nc3ncc(Cl)c(-c4c[nH]c5ccccc45)n3)c2)cc1	0.235 µM (active)	–
Nc1cccc(-c2cc3c(Oc4cccc(O)c4)ncnc3[nH]2)c1	3.32 µM (active)	–
Cc1ccc(S(=O)(=O)NC(=O)NN2CC3CCCC3C2)cc1 (stereo not given)	–	107%
Cn1c(=O)c2[nH]cnc2n(C)c1=O	–	106%
